Screening data as filed in PubChem BioAssay.
Only some compounds are listed: those with a hit (about 19% of all), similar ones and a draw of the others.
IL1B secr inh: qHTS for Inhibitors of Inflammasome Signaling: IL-1-beta AlphaLISA Primary Screen | THP-1 LPS/ATP IL-1B secretion, AlphaLISA, 16 h; stronger effect = lower value | activity change, % at 57.5 µM | hit rate 4.7% among 360,000 | AID 743279, 2014; in the data active means activity change below about -50%; inconclusive means mostly about -30% to -49%; further: on the % scale 0 is the no-effect control and ±100 the full control effect
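Secreted IL-1B measured by AlphaLISA bead assay after 16 h compound exposure of THP-1 cells; compounds (final up to 57.5 uM) added 1 h before LPS (250 ng/mL) and ATP (1.25 mM) stimulation; lower signal means less secretion.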
S-ASM inh: Inhibitors of Secretory Acid Sphingomyelinase (S-ASM): qHTS | AID 504937, 2011 | Potency, µM (highest dose often 57.5 µM), without a hit: at the top dose activity change, negative = inhibition, most hits filed as inhibitors | hit rate 0.006% among 340,000 | placental ASM, HMU-PC fluorogenic substrate, 60 min; further: potency means the concentration at half of the fitted maximal effect
Target sequence (P17405 47-631 limits assumed): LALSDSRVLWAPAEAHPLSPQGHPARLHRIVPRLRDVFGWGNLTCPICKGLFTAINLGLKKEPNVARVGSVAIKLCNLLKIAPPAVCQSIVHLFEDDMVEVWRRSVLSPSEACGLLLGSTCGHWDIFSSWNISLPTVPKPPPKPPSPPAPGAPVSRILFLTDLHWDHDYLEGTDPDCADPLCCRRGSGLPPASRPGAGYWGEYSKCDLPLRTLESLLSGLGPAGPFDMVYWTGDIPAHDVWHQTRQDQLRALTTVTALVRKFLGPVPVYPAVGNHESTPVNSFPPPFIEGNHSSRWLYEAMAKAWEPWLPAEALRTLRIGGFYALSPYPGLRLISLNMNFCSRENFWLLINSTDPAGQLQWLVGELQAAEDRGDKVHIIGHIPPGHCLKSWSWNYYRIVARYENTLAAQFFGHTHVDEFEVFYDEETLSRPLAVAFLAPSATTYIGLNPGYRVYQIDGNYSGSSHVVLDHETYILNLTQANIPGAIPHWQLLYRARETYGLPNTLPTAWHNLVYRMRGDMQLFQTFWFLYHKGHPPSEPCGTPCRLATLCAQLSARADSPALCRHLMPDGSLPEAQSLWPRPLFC
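Steps: dispense placental human ASM, pin compound, wait 10 min at room temperature, add HMU-PC0 substrate at 9 uM final, incubate 60 min at 37 °C, add stop solution raising pH to 10, read fluorescence.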
TGFb inhibitor: qHTS for Inhibitors of TGF-b; hit rate 1.2% among 410,000; AID 588855, 2011; HepG2 CAGA-GFP TGF-b/SMAD3 reporter, GFP fluorescence, 18 h; TGF-beta stimulated, 500 pg/mL final; Potency, µM (top dose mostly 46.1 µM), for the others: at the top dose activity, negative = inhibition, hits mostly inhibitors; further: potency means the concentration at half of the fitted maximal effect; on the % scale 0 is the no-effect control and ±100 the full control effect; nearly all actives have a fitted effect of over 65% in size
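GFP signal (ex488/em500-530) from TGF-beta-stimulated HEPG2 CAGA-GFP cells, 500 pg/mL final, 18 h at 37 degrees C in DMEM plus 1% FBS, normalized to unstimulated and DMSO-stimulated controls.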
DT40 TDP1 CPT: qHTS for Inhibitors of human tyrosyl-DNA phosphodiesterase 1 (TDP1): qHTS in cells in presence of CPT; chicken DT40 Tdp1-/-;hTDP1 cells + 20 nM CPT, ATP luminescence, 48 h; hit rate 12% among 420,000; AID 686979, 2013; Potency, µM (top dose mostly 46.2 µM), for inactives: top-dose activity change, negative = growth inhibition, usual class: inhibitors; further: potency means the concentration at half of the fitted maximal effect; on the % scale 0 is the no-effect control and ±100 the full control effect; nearly all actives have a fitted effect of over 55% in size
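Cell growth measured by CellTiter-Glo luminescence after a minimum 48 h, 37 C compound exposure with 20 nM CPT in Tdp1-knockout DT40 cells stably expressing hTDP1, seeded 400/well; qHTS titration format.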
DT40 TDP1 no CPT: qHTS for Inhibitors of human tyrosyl-DNA phosphodiesterase 1 (TDP1): qHTS in cells in absence of CPT. DT40 Tdp1-/- hTDP1 cells, no CPT, ATP luminescence, 48 h. hit rate 15% among 420,000. Potency, µM (top dose mostly 46.2 µM), inactives show top-dose activity change, negative = growth inhibition, most hits filed as inhibitors. AID 686978, 2013; further: potency means the concentration at half of the fitted maximal effect; on the % scale 0 is the no-effect control and ±100 the full control effect; nearly all actives have a fitted effect of over 55% in size
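No-CPT arm: Tdp1-/-;hTDP1 DT40 cells (400/well) plus compounds, incubated ≥48 hr at 37 °C. Readout CellTiter-Glo luminescence.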
HepG2 tox: qHTS for Inhibitors of TGF-b: Cytotox Counterscreen. hit rate 0.76% among 410,000. HepG2 CAGA-GFP viability, ATP luminescence, 18 h. Potency, µM (top dose mostly 46.1 µM), for the others: top-dose activity change, negative = cytotoxicity, hits mostly cytotoxic; further: potency means the concentration at half of the fitted maximal effect
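HepG2 CAGA-GFP cells (1000/well, DMEM with 1% FBS) received compound, then TGF-beta at 500 pg/mL final, and were incubated 18 hours at 37 degrees C. Viability was read by CellTiter-Glo luminescence. Media-only wells were set as complete cell-killing and DMSO as no toxicity.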
Numbers without * were called inactive; [ ] = another dose, or the depositor's remark. Unless noted, the call rests on the fitted dose curve; in most records, active means well fitted curve in the direction sought with a large enough effect; inconclusive means small, poorly fitted or top-dose-only effect, or another doubt; inactive means no such curve, though single readings can be large; an effect the other way counts as inactive or inconclusive.

`COc1ccc(-c2nnc(C(C)Nc3cccc(C(=O)NC4CC4)c3)o2)cc1` (stereo not given) gave IL1B secr inh 14, S-ASM inh 1%, TGFb inhibitor -15%, DT40 TDP1 CPT -18%, DT40 TDP1 no CPT -22% and HepG2 tox 9%.
Screening CCSc1ccccc1C(=O)N1CCN(c2ccc([N+](=O)[O-])cc2)CC1 returned IL1B secr inh 2, S-ASM inh -11%, TGFb inhibitor inconclusive, DT40 TDP1 CPT inconclusive, DT40 TDP1 no CPT 16µM* and HepG2 tox -24%.
Screening COC(=O)c1c(NC(=O)CSc2nccn2C)sc(C)c1C returned IL1B secr inh -11, S-ASM inh -5%, TGFb inhibitor 0%, DT40 TDP1 CPT 4%, DT40 TDP1 no CPT -3% and HepG2 tox -18%.
For CC1CN(CC(=O)NCCC2COc3ccccc3O2)Cc2cc(Cl)ccc2O1 (stereo not given) the results were DT40 TDP1 CPT 6%[9.04 µM] and DT40 TDP1 no CPT -23%.
For CCc1c(C)nc2cc(-c3ccccc3)[nH]n2c1=O the results were IL1B secr inh -9, S-ASM inh 9%, TGFb inhibitor -1%, DT40 TDP1 CPT 8.2µM*, DT40 TDP1 no CPT 12µM* and HepG2 tox -8%.
`O=C(O)C1CCCN(C(=O)c2cccc3ccccc23)C1` (stereo not given) gave IL1B secr inh 0, S-ASM inh 2%, TGFb inhibitor 6%, DT40 TDP1 CPT -12%, DT40 TDP1 no CPT -9% and HepG2 tox 1%.
Cc1nc(Nc2nc(CSc3ccc(Cl)cc3)cc(=O)[nH]2)nc2ccccc12 was read as IL1B secr inh 9, S-ASM inh -1%, TGFb inhibitor inconclusive, DT40 TDP1 CPT -25%, DT40 TDP1 no CPT inconclusive and HepG2 tox 5%.
Screening CC(C)(C)OC(=O)N1CCN(C(=O)c2[nH]cnc2C(=O)N[C@@H](Cc2ccccc2)C(=O)OCc2ccccc2)CC1 returned IL1B secr inh -64*, S-ASM inh -2%, TGFb inhibitor inconclusive, DT40 TDP1 CPT inconclusive, DT40 TDP1 no CPT inconclusive and HepG2 tox -37%.
Cc1ccnc(NC(c2ccsc2)c2ccc3ccc(C)nc3c2O)c1 (stereo not given) was read as IL1B secr inh -84*, S-ASM inh 0%, TGFb inhibitor inconclusive, DT40 TDP1 CPT 23%, DT40 TDP1 no CPT inconclusive and HepG2 tox -31%.
`Cc1ccc(S(=O)(=O)c2c(O)cc(C)c(NS(=O)(=O)c3ccc(Br)cc3)c2C)cc1` gave TGFb inhibitor inconclusive, DT40 TDP1 CPT inconclusive, DT40 TDP1 no CPT inconclusive and HepG2 tox -56%.
Screening CCN(CCN(C)Cl)/[N+]([O-])=N/Oc1ccc([N+](=O)[O-])cc1[N+](=O)[O-] returned TGFb inhibitor inconclusive and HepG2 tox -102%.
`CCC(CC)c1nnc(NC(=O)Cc2c[nH]c3ccccc23)s1` gave IL1B secr inh 1, TGFb inhibitor inconclusive, DT40 TDP1 CPT 26µM*, DT40 TDP1 no CPT 23µM* and HepG2 tox -33%.
Screening Cc1ccc(C)c(S(=O)(=O)N2CCCCC2CCNC(=O)C(=O)NCCc2ccco2)c1 (stereo not given) returned IL1B secr inh -21, S-ASM inh -1%, TGFb inhibitor 4%, DT40 TDP1 CPT inconclusive, DT40 TDP1 no CPT inconclusive and HepG2 tox -54%.
